KB-3-1 cytotox = KB-3-1 parental cell cytotoxicity; KB-3-1 viability, CellTiter-Glo ATP luminescence, 72 h; Potency, µM (top dose mostly 46.1 µM), hits mostly cytotoxic; actives 1.4% (n = 400,000); AID 1347075; further: nearly all actives have a fitted effect of over 60% in size
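Luminescent ATP read-out (CellTiter-Glo) measures survival of drug-naive KB-3-1 cells after 72 h compound exposure at 37 °C. Titration series was screened from lowest to highest concentration, with DMSO vehicle plates as background controls.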
TDP1 cell noCPT = qHTS for Inhibitors of human tyrosyl-DNA phosphodiesterase 1 (TDP1): qHTS in cells in absence of CPT. DT40 Tdp1-/- hTDP1 cells, no CPT, ATP luminescence, 48 h. Potency, µM (highest dose often 46.2 µM), without a hit: at the highest dose activity change, negative = growth inhibition, usual class: inhibitors. actives 15% (n = 420,000). AID 686978, 2013; further: nearly all actives have a fitted effect of over 55% in size
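Luminescent ATP content (CellTiter-Glo) served as the growth readout. Knockout chicken DT40 cells expressing human TDP1 were exposed to compounds without camptothecin for a minimum 48 hr at 37 °C.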
HT1080 IDH1KD tx = toxicity to HT-1080 IDH1 knockdown cells (counter line). actives 2% (n = 360,000). HT-1080 IDH1 knockdown viability, ATP luminescence, 48 h. Potency, µM (top dose mostly 46.1 µM), without a hit: at the top dose activity, negative = toxicity, hits mostly cytotoxic. AID 686971;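 further: 0% = DMSO wells and -100% = cell-free medium wells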
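CellTiter-Glo luminescence after 48 h compound exposure at 37 degrees C of IDH1-knockdown HT-1080 cells in 5% FBS RPMI. %Activity scaled between DMSO wells and cell-free media wells, with curves fitted and assigned curve classes.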
TDP1 cell CPT = growth inhibition of DT40 Tdp1-/-;hTDP1 cells with camptothecin (screen for TDP1 inhibitors) | chicken DT40 Tdp1-/-;hTDP1 cells + 20 nM CPT, ATP luminescence, 48 h | actives 12% (n = 420,000) | Potency, µM (top dose mostly 46.2 µM), for inactives: at the top dose activity change, negative = growth inhibition, usual class: inhibitors; further: nearly all actives have a fitted effect of over 55% in size
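Chicken DT40 Tdp1-/- cells stably complemented with human TDP1 were seeded at 400 cells/well in medium containing 20 nM camptothecin, exposed to pin-transferred compounds, and grown at 37 °C for at least 48 hr. Viability was read as ATP luminescence.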
KB-V1 cytotox = KB-V1 MDR subline cytotoxicity; KB-V1 MDR cells viability, CellTiter-Glo, 72 h; Potency, µM (doses to about 46.1 µM), hits mostly cytotoxic; actives 3.4% (n = 400,000); AID 1347076; further: nearly all actives have a fitted effect of over 60% in size
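qHTS viability screen in drug-selected KB-V1 MDR cells: 72 h compound treatment at 37 degrees C, ATP luminescence end point.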
HT1080NT lethal = kills 2HG-producing HT-1080-NT fibrosarcoma cells | HT-1080-NT fibrosarcoma viability, CellTiter-Glo ATP luminescence, 48 h | Potency, µM (titrated, usually from 46.1 µM), inactives show at the highest dose activity, negative = less viability, actives largely listed as cytotoxic | AID 686970 | actives 1.6% (n = 360,000);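 further: NT is the 2HG producing partner of a matched IDH1 knockdown line; 0% = DMSO-treated cells and -100% = media-only wells without cells; nearly all actives have a fitted effect of over 55% in size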
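Viability by CellTiter-Glo luminescence after 48 h compound exposure at 37C of HT-1080-NT cells (750/well, RPMI, 5% FBS). % activity scaled between DMSO wells and medium-only wells, then curve-fitted and categorized by curve class.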
An asterisk follows results filed as active; i = inactive; ? = inconclusive; . = no result shown. Most compounds without a hit are left out; they make up all but 19% or so of the library. The call rests on the fitted dose curve; in most records, active means well fitted curve in the direction sought with a large enough effect; inconclusive means small, poorly fitted or top-dose-only effect, or another doubt; inactive means no such curve, though single readings can be large; an effect the other way counts as inactive or inconclusive. Unless noted, on the % scale 0 is the no-effect control and ±100 the full control effect; potency means the concentration at half of the fitted maximal effect.

SMILES | KB-3-1 cytotox | TDP1 cell noCPT | HT1080 IDH1KD tx | TDP1 cell CPT | KB-V1 cytotox | HT1080NT lethal
COc1cccc(CNC(=O)CCc2c(C)nn(-c3ccc(N4CCCC4)nn3)c2C)c1 | . | ? | . | -29.6% | . | .
CCc1ccc(NC(=O)CSc2nc(=O)n(CCN(C)C)c3c2CCCC3)cc1 | i | ? | 1.2% | ? | i | 5.5%
Cc1occc1C(=O)Nc1sccc1C(N)=O | i | 2.7% | 0.1% | 6.2% | i | 27.2%
CCOc1cc(/C=C/c2nc3cc(C)c(C)cc3s2)ccc1OCC(=O)N1CCOCC1 | i | ? | 13.0% | ? | 10.3µM* | 3.6%
O=C(CN1C(=O)C2(SCC(=O)N2c2cccc(F)c2)c2ccccc21)NCCc1ccccc1 (configuration not stated) | i | 23.1µM* | . | -28.6% | i | .
C=CCOC(=O)C1=C(C)NC(SCC(=O)N(CC)CC)=C(C#N)C1c1ccccc1 (configuration not stated) | ? | 20.6µM* | ? | 20.6µM* | ? | -22.0%
Cc1cccc(OCC(=O)NCC(=O)N/N=C/c2cc(Br)cc(Br)c2O)c1 | ? | ? | ? | ? | i | ?
CCCOc1ccccc1C(=O)N(Cc1ccco1)C1CCS(=O)(=O)C1 (configuration not stated) | i | 18.4µM* | 21.8% | ? | i | 16.9%
CC(O)(c1ccccc1)c1nc(-c2ccc(F)c(Cl)c2)cs1 (configuration not stated) | i | ? | ? | ? | i | ?
Cc1c2cnn(-c3ccccc3)c(=O)c2c(C)n1CCCC(=O)Nc1cc(F)ccc1F | i | ? | . | -13.6% | i | .
Cc1ccc(-c2cn3cccnc3n2)cc1NC(=O)Nc1ccc(F)cc1 | i | . | . | . | i | .
CN(C)CCN(C(=O)c1ccc(Br)s1)c1nc2cc3c(cc2s1)OCCO3 | i | -16.7% | -0.7% | 7.1% | i | -1.5%
COc1ccc(C(=O)Nc2cccc(C)n2)cc1S(=O)(=O)N1CCCc2ccccc21 | ? | 16.4µM* | -24.8% | ? | ? | ?
CCN(CC1CCCO1)C(=O)CCc1nnc(Cc2ccc3c(c2)OCO3)o1 (configuration not stated) | i | -12.3% | 10.7% | 11.6% | i | 13.4%
CCOC(=O)C1C(=O)C=C(c2cccs2)CC1c1ccccc1 (configuration not stated) | i | 16.4µM* | 14.4% | ? | ? | 17.9%
COc1ccccc1CN1CC[C@@]2(CCCN(C(=O)c3ccco3)C2)C1 | . | -22.8% | . | ? | . | .
CC1C2C(c3ccccc3)N(C)C(=O)N(C)C2N(C)C(=O)N1C (configuration not stated) | i | -17.8% | 20.4% | -0.9% | i | 25.9%
CC(=O)Cn1ncc(Br)c(Br)c1=O | ? | 5.17µM* | 7.31µM* | 5.8µM* | ? | 10.3µM*
Nc1ncnc2c1ncn2COC(CO)CO | i | 0.708µM* | . | 0.316µM* | i | .
O=C1OC(c2ccccc2)=C/C1=C/N1CCOCC1 | i | 16.4µM* | -21.1% | ? | i | 0.0%
CCn1c(SCc2cccc(OC)c2)nc2ccccc2c1=O | i | 20.6µM* | -26.7% | 10.3µM* | i | -4.7%
COc1ccc(CNS(=O)(=O)c2ccc(-c3ccc(=O)[nH]n3)s2)cc1OC | i | 10.2% | -1.6% | ? | i | -0.3%
CC(=O)N1c2ccc(S(=O)(=O)N3CCC(C(=O)Nc4ccc(F)cc4)CC3)cc2CC1C (configuration not stated) | i | 13µM* | -13.8% | 18.4µM* | i | -1.5%

Source: PubChem BioAssay (National Center for Advancing Translational Sciences (NCATS))
